Assay outcomes as filed in PubChem BioAssay.
Sampled rows, rich in hits. Any-hit rate of the full collection: about 1.1%.
SNCA viab count: reduces viability of HEK-293 SNCA reporter cells; AID 1671193; 150,000 compounds, 0.12% hits; HEK-293-SNCA-luc viability, GF-AFC fluorescence, 24 h; Potency, µM (highest dose often 57.1 µM), for inactives: at the top dose activity change, negative = cytotoxicity, hits mostly cytotoxic;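 note: potency is the fitted concentration of half-maximal effect; 0% = DMSO-treated cells and -100% = medium-only wells without cells; nearly all actives have a fitted effect of over 30% in size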
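Cytotoxicity counterscreen: after 24 h compound treatment of genome-edited SNCA-luciferase HEK-293 cells, live-cell protease substrate GF-AFC read by fluorescence after 30 min; activity scaled between DMSO (0%) and medium-only (-100%), curves Hill-fitted.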
IP6K1 inh: inhibitors of human IP6K1; 140,000 compounds, 0.81% hits; activity change, % (series mostly up to about 58 µM); Q92551; IP6K1 kinase, ADP-Glo luminescence, 2 h; active compounds read low; in the data active = activity change below about -25%
Target sequence (Q92551 whole entry, looked up): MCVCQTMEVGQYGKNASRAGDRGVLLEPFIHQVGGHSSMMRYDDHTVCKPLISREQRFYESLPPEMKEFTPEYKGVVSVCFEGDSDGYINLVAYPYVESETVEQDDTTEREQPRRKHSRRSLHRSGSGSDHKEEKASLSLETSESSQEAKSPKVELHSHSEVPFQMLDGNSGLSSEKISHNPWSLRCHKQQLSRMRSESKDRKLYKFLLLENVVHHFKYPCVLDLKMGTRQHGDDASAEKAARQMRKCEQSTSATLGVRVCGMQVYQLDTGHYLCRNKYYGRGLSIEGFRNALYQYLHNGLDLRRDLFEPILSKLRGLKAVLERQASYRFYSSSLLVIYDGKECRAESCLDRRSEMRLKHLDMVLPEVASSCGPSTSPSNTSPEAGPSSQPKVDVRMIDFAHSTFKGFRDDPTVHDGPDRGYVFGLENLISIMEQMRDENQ
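ADP-Glo luminescence measures ADP made by human IP6K1 during a 2 h RT reaction with ATP/IP6 (mix at 1.3 mM/130 uM); top library doses 57.5 and 19.1 uM final.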
GPT2 inh: inhibitors of human GPT2 alanine aminotransferase. Potency, µM (doses to about 57.7 µM), without a hit: at the highest dose activity change, negative = inhibition, most hits filed as inhibitors. AID 1671188. 100,000 compounds, 0.25% hits. Recombinant GPT2, coupled pyruvate oxidase/HRP Amplex Red fluorescence; note: potency is the fitted concentration of half-maximal effect; nearly all actives have a fitted effect of over 60% in size
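Recombinant GPT2 (10ng/uL) with 250uM a-KG and 2mM L-alanine, 30 min at room temperature, in HEPES pH 7.5 buffer. Pyruvate detected by pyruvate oxidase/HRP/Amplex Red fluorescence after 30 min in the dark; AOA (50uM) as positive control.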
SNCA expr inh: SNCA gene expression inhibition. HEK-293 SNCA-luciferase knock-in, luminescence, 24 h. Potency, µM (series often up to 57.2 µM), for inactives: at the highest dose activity change, negative = inhibition, actives largely listed as inhibitors. 140,000 compounds, 0.17% hits. AID 1671194;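 note: potency is the fitted concentration of half-maximal effect; plate controls were DMSO cells for no effect and cell-free wells for full effect; nearly all actives have a fitted effect of over 45% in size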
IP6K1 inh cnf: confirmation of human IP6K1 inhibitors; shares compounds with IP6K1 inh; AID 1645852; Potency, µM (doses to about 49 µM), for inactives: at the highest dose activity change, negative = inhibition, most hits filed as inhibitors; recombinant IP6K1 kinase, ADP-Glo luminescence, 2 h; 1,200 compounds, 13% hits; note: potency is the fitted concentration of half-maximal effect; nearly all actives have a fitted effect of over 65% in size
An asterisk follows results filed as active; i = inactive; ? = inconclusive; · = no result given; ! = a repeat was not active; [ ] = dose if it differs, or a comment. Unless noted, calls come from the whole dose curve; as a rule, active = well fitted curve in the direction sought with a large enough effect; inconclusive = small, poorly fitted or top-dose-only effect, or another doubt; inactive = no such curve, though single readings can be large; an effect the other way counts as inactive or inconclusive. Unless noted, % is set by controls: 0 for no effect and ±100 for the full control effect.

SMILES	SNCA viab count	IP6K1 inh	GPT2 inh	SNCA expr inh	IP6K1 inh cnf
O=C(c1cccc(Cl)c1)N1CCC(C(=O)N2CCC(N3Cc4cccn4C3=O)CC2)CC1	-2.1%	-0.6	-0.4%	-15.2%	·
Cn1c(=O)c2c(n3c4ccccc4nc13)NC(=O)CC2c1cccc(F)c1 (stereo unspecified)	13.8%	-3.2	·	35.5%	·
O=C(CCC[C@H]1NC[C@@H]2CC1CN(Cc1ccccc1)C2)N1CCCCC1	2.9%	3.7	i	-18.2%	·
Cc1ccc(S(=O)(=O)N2CCN(Cc3ccccc3Cl)CC2)cc1	-6.5%	-55.8*	·	22.4%	-7.6%
Fc1cccc(CNc2nc(-c3ccccc3C(F)(F)F)nc3ccccc23)c1	·	·	·	·	-7.9%
NC(=O)Cc1c[nH]c2ncc(-c3ccccc3Oc3ccccc3)cc12	13.0%[87.6 µM]	-9.5	-3.1%[88.5 µM]	?	·
CN1C[C@@H](NC(=O)Nc2ccccc2)C[C@H]1c1nc(-c2ccccc2)no1	1.5%[87.6 µM]	-25.3*	i	48.9%[87.6 µM]	?
Cc1cc(C(=O)N2CC3CC(C2)[C@H]2CCCC(=O)N2C3)no1 (stereo partly specified)	-15.0%	20.2	i	-13.4%	·
O=C(CC1CCCCN(Cc2ccccc2)C1=O)Nc1ccccc1F (stereo unspecified)	0.5%	0.6	-0.6%	-2.0%	·
CCOC(=O)Cn1c(=N)n(Cc2ccc(C(C)(C)C)cc2)c2ccccc21	?	-26.8*	·	?	2.2%
Cc1ccccc1Nc1c(-c2ccc(N3CCOCC3)cc2)nc2ccccn12	-8.8%	-8.8	·	?	·
O=C(O)c1ccc(Nc2ncc3c(n2)-c2ccc(Cl)cc2C(c2c(F)cccc2F)=NC3)cc1	-15.0%	-48.9*	-15.9%	119.1%	10.3µM*
COc1ccccc1-c1cn2c(n1)CO[C@@H](CNC1CCCC1)C2	-9.6%[87.6 µM]	18.4	-14.6%[88.5 µM]	4.1%[87.6 µM]	·
COC(=O)C(NC(=O)N1CCc2nc3cc(-c4ccccc4)[nH]n3c(=O)c2C1)C(C)C (stereo unspecified)	4.4%	13.2	1.4%	?	·
Cc1nn2c(c1-c1ccccc1OCc1ccccc1)N(Cc1cccc(O)c1)CCC2	-20.8%[87.6 µM]	12.7	i	?	·
CO/N=C(/C(=O)N[C@@H]1C(=O)N2C(C(=O)O)=C(CSC(=O)c3ccco3)CS[C@H]12)c1csc(N)n1	6.8%	-49.4*!	i	·	?
COc1ccc(-c2noc(Nc3cc(OC)c(OC)c(OC)c3)n2)cc1OC	?	0.6	-2.3%	131.4%	·
O=C(O)C1=CC(=C(c2ccc(O)c(C(=O)O)c2)c2ccc(O)c(C(=O)O)c2)C=CC1=O	7.5%	·	i	-1.1%	1.46µM*
COCCn1ncc(N2CCCC(CC(=O)NCc3ccc(C)o3)C2)cc1=O (stereo unspecified)	3.9%	6.9	i	-7.4%	·
O=C(Nc1noc2ccccc12)c1cccc(Cl)c1Cl	7.0%	-3.9	·	?	·
Cc1cnc(CCNC(=O)NC(C)(C)C)n1Cc1ccccc1	15.5%	-0.4	0.7%	15.8%	·
CCOc1ccc(Cn2c(CNS(=O)(=O)c3ccc(CC)cc3)nc3cccnc32)cc1	-7.1%	-22.3	·	-3.5%	·
COCCNC(=O)C[C@@H]1C[C@H]2O[C@H](CN)[C@@H](O)[C@H]2O1	2.5%[87.6 µM]	8.5	-24.7%[88.5 µM]	-13.3%[87.6 µM]	·
O=C(Cn1c(=O)oc2cc(Cl)ccc21)Nc1cccc(C(F)(F)F)c1	-9.6%	-28.4*	·	?	28.0%
CCOc1ccc(CNC(=O)CCS(=O)(=O)c2cc3c4c(c2)CCN4C(=O)CC3)cc1OC	7.8%	-27.8*	·	-20.3%	13.2%
SMILES	SNCA viab count	IP6K1 inh	GPT2 inh	SNCA expr inh	IP6K1 inh cnf
O=C(Nc1ccccc1F)c1ccc(-c2ccccc2)s1	18.4%	-29.6*	·	20.0%	-11.8%
CC(C)C[C@H](C(=O)O)c1cc(-c2ccc(C(F)(F)F)cc2)cc(-c2ccc(C(F)(F)F)cc2)c1	-34.3%	-29.9*	0.9%	·	?
O=C(Cc1ccccc1)NC1CCN(c2ccnc3ccnn23)C1 (stereo unspecified)	14.6%[87.6 µM]	5.8	-7.0%[88.5 µM]	-5.3%[87.6 µM]	·
COc1ccc(C(=O)Nc2noc3ccccc23)cc1	-3.3%	-57.6*	·	?	7.31µM*
C[C@@H]1CCN(C(=O)CC#N)C[C@@H]1N(C)c1ncnc2[nH]ccc12	·	·	·	·	3.7%
CC(C)CCN(C)Cc1cccn1C	10.9%[87.6 µM]	3.6	4.0%[88.5 µM]	-15.2%[87.6 µM]	·
COc1cc(SC)ccc1C(=O)Nc1ccc(S(=O)(=O)Nc2nccc(C)n2)cc1	2.4%	0.8	·	30.7%	·
Cc1ccc(CNC(=O)c2c(Nc3ccccc3C)sc(C(=O)c3ccc(F)cc3)c2N)cc1	?	-25.6*	·	?	1.5%
COc1cccc(N2CCN(S(=O)(=O)c3ccc(-c4cnc(C5CC5)o4)cc3)CC2)c1	1.6%	-34.7*	·	25.4%	?
Cc1ccn2c(Nc3ccc4c(c3)OCCO4)c(-c3cccs3)nc2c1	-12.7%	-27.0*	·	57.9%	-15.8%
CCc1cccc(NC(=O)c2cc3c(=O)n(Cc4ccccc4)ccc3nc2C)c1	6.9%	-26.7*	·	-5.6%	31.0%
O=c1cc(-c2ccccc2)nc2cc(-c3ccc(F)cc3)[nH]n12	-1.7%	-21.4	·	28.7%	·
COc1ccc(-c2cc(C(=O)NCc3c(C)cc(C)[nH]c3=O)c3c(c2)N(C(C)C)CCO3)cc1OC	-13.9%	-26.7*	i	?	?
CCOc1ccc(-c2cc(C(=O)Oc3ccc(C#N)cc3)no2)cc1	10.0%	-27.1*	·	-3.0%	?
O=C(c1c(OCC2CC2)cc(=O)n2c1CCCCC2)N1CCOCC1	9.4%	20.1	4.3%	8.7%	·
COC(=O)c1ccc(NC(=O)CN(C)S(=O)(=O)c2ccc(Br)s2)cc1	-3.6%	-45.1*	·	-27.6%	?
Cc1ccc(-c2cn3c(n2)sc2cc(C(=O)NCCCN4CCCCCC4)ccc23)cc1	?	-0.4	·	?	·
N#C/C(=C/c1ccccc1Cl)c1nc2ccccc2c(=O)[nH]1	1.8%	4.8	·	12.2%	·
Cc1cn2nc(C(=O)NCc3ccco3)cc2c(=O)[nH]1	-8.4%	-5.4	i	51.5%	·
CC1CN(c2ccc(Cl)cc2)C(=O)CN1C(=O)CCn1cccc1 (stereo unspecified)	14.5%	-33.4*	-21.3%[11.5 µM]	4.1%	-15.3%
CN1C(=O)C(CC(=O)Nc2cccnc2)=C2CCCCC21 (stereo unspecified)	5.3%	31.2	0.6%	?	·
NC(=O)Cc1c[nH]c2ncc(-c3cccc(C(F)(F)F)c3)cc12	4.2%[87.6 µM]	-31.7*	-5.6%[88.5 µM]	-10.2%[87.6 µM]	?
Cn1cc(-c2cc(=O)c3ccnc(Nc4ccc5[nH]ccc5c4)c3o2)cn1	-14.7%[87.6 µM]	-37.9*	i	-6.0%[87.6 µM]	?
CC(C)(C)OC(=O)N1CCC(c2c(C(=O)NCCc3ccccc3)cnn2-c2ccc(F)cc2)CC1	-15.7%	-25.9*	·	?	20.2%
C[C@@H](NC(=O)C12CC3CC(CC(C3)C1)C2)c1onc(-c2ccccc2)c1C(=O)O	5.5%[87.6 µM]	2.9	-1.6%[88.5 µM]	7.7%[87.6 µM]	·
